# TAR Tat displ – HIV-1 TAR-Tat binding disruption. HIV-1 TAR RNA, Tat peptide displacement FRET; stronger effect = higher value. z-score (test concentration not listed). 100,000 tested, 0.6% active; active = z-score of 3 or more in at least 2 runs
# CDC25B CDK2 inh – human CDC25B-CDK2/CyclinA binding inhibition. P30305+P24941. AID 1259370. 94,000 tested, 0.72% active. HTRF CDC25B-CDK2/CyclinA binding, anti-His/anti-Flag; stronger effect = higher value. z-score (test concentration not listed); in the data active = z-score above about 3.2
# * = called active by the depositor; nt = not tested or not shown. Shown are actives, neighbours in structure and some others; about 0.9% of the full set was active somewhere.
SMILES,TAR Tat displ,CDC25B CDK2 inh
CC1CC(C)CN(C(=O)CSC2=Nc3ccccc3C3=NC(Cc4c[nH]c5ccccc45)C(=O)N23)C1 (centres undefined),5.37*,nt
C(=C\CSc1ccccn1)/CSc1ccccn1,nt,-1.31
CC(=O)c1ccc(NC(=O)CSc2nnc(-c3ccc4ccccc4c3)n2C)cc1,nt,6.91*
C=CC(=C)CC(NC)c1ccccc1 (centres undefined),0.37,16.2*
O=C(CSc1ccc(-c2ccncc2)nn1)Nc1ccc2c(c1)OCO2,1.55,nt
Cn1c(=O)c2sccc2n2c(CCC(=O)Nc3ccc(F)cc3F)nnc12,-1.23,3.77
Cc1cc(=O)n2nc(-c3cccs3)nc2n1CC(=O)Nc1nccs1,1.19,0.29
Cc1nn(-c2nc3ccccc3[nH]2)c2c1C(c1ccc(C(=O)O)cc1)CC(=O)N2 (centres undefined),25.1*,nt
COc1ccc(NC(=O)CN2N=NC3C(=O)N(c4ccc(OC)c(Cl)c4)C(=O)C32)cc1 (centres undefined),-0.6,nt
O=S(=O)(c1ccc(Br)cc1)N1CCC(c2ccncc2)CC1,0.17,nt
CC1(C)CC(NC(=O)CN2CCCCC2)CC(C)(C)N1,nt,-1.88
O=c1cc(-c2ccc(O)cc2)oc2cc(O)cc(O)c12,3.36,0.12
Cc1ccc(Cn2c(/C=C/c3ccco3)nc3ccccc32)cc1,-0.25,3.56*
CCCSC1=C(C#N)C(c2ccc(Cl)cc2)CC(=O)N1 (centres undefined),0.3,-1.39
O=C(Oc1cc(OC(=O)c2ccccc2)c2c(c1)O[C@H](c1ccc(OC(=O)c3ccccc3)c(OC(=O)c3ccccc3)c1)[C@@H](OC(=O)c1ccccc1)C2)c1ccccc1,-0.12,nt
Cc1c(Cl)cccc1N1CSC2=C(C#N)C(c3cccs3)CC(=O)N2C1 (centres undefined),-0.6,7.9*
CCCC(C)NC(=O)CN1C(=O)c2ccccc2S1(=O)=O (centres undefined),2.42,0.04
Cc1cccc(C(=O)N2c3ncnn3C3(CCCCC3)[C@@H]3CCCC[C@@H]32)c1,9.19*,0.37
Nc1ccc(C(=O)O)cc1,1.62,nt
O=C1CCCC2=C1C(c1cccs1)N(Cc1cccc(F)c1)c1ccccc1N2 (centres undefined),0.73,nt
COc1ccc(Br)cc1C1CC(=O)N2CN(c3ccccc3)CSC2=C1C#N (centres undefined),-1.94,7.63*
O=C1CC(c2ccccc2Cl)C2=C(CC(c3ccccc3Cl)CC2=O)N1 (centres undefined),15.1*,3.05
O=C(Cc1cccs1)Nc1ccc2[nH]c(=O)[nH]c2c1,1.21,nt
CCOC(=O)c1ccc(N2CCCCC2)c(N)c1,nt,-0.16
O=C1CN(Cc2ccccc2F)S(=O)(=O)c2ccccc2N1Cc1ccccc1,9.39*,nt
SMILES,TAR Tat displ,CDC25B CDK2 inh
O=C(O)c1cc(-c2ccccc2)nc2n[nH]c(-c3ccccc3)c12,0.44,nt
Cc1cc2n(n1)CCC(=O)N2CCCC(=O)NCCCN1CCN(C2CCCCC2)CC1,1.84,nt
CN(C)CCNc1oc(-c2ccc(S(=O)(=O)N3CCc4ccccc4C3)cc2)nc1C#N,-2.11,-1.47
CC(C)NC(=O)CCC(=O)N1CCCn2nc(-c3cccn3C)cc21,2.52,nt
CCOC(=O)c1sc(=S)n(-c2ccc(Cl)cc2)c1N,1.46,nt
Cn1c(=O)n(C)c2cc(NC(=O)C3CCCN(S(=O)(=O)c4cccs4)C3)ccc21 (centres undefined),1.13,-1.18
COc1cc(C2CC(=O)Nc3nc(N)[nH]c(=O)c32)ccc1O (centres undefined),-1.22,-1.86
CCOC(=O)N1CCc2c(sc3c2C(=O)NC(c2cccc(Br)c2)N3)C1 (centres undefined),-1.15,6.37*
CNCCCCc1cnc(C)c2[nH]c3ccccc3c12,5.02*,nt
O=C(NCc1cccc(Cl)c1)N/N=C/c1cccs1,nt,6.33
O=C(Nc1cccc2c1CCCC2)N1CC2CCCN2c2ccccc21 (centres undefined),-0.59,nt
Cc1ccc(-c2nc(SCc3cc(=O)c4cccc(C)c4[nH]3)n[nH]2)cc1,-1.18,nt
CCN(CC)c1ccc(C2CC(=O)C3=C(C2)Nc2ccccc2NC3c2ccco2)cc1 (centres undefined),24.7*,1.24
CCCCCCCCCCCCCCCC(=O)OC[C@H](O)[C@H]1OC(=O)C(O)=C1O,17.2*,nt
Cc1cc(C(=O)C(=O)Nc2nnc(-c3ccco3)s2)c(C)n1-c1cccc(Cl)c1,8.57*,-0.62
Oc1cc(O)c2c(c1)O[C@H](c1ccc(O)c(O)c1)[C@H](O)C2,24*,nt
COc1ccc(C2CC(=O)N3CN(c4ccccc4)CSC3=C2C#N)c(OC)c1 (centres undefined),-1.41,5.22*
O=C(CCN1C(=O)/C(=C/c2ccc3c(c2)OCO3)SC1=S)Nc1nc(-c2ccccc2)cs1,nt,-39.2
COc1ccc(C2CC(=O)N3CN(C(C)c4ccccc4)CSC3=C2C#N)cc1OC (centres undefined),1.07,5.51*
O=S(=O)(NCc1csc2ccc(Cl)cc12)c1cccc2nonc12,nt,-4.15
COCCCNC(=O)C1CCN(S(=O)(=O)N2CCCCC2)CC1,1.7,nt

# Screens: PubChem BioAssay, Center for Chemical Genomics, University of Michigan
